Screening results from PubChem.
Compounds with a hit are over-represented: about 20% of the library has one in this group of screens.
Shiga inhibitor – A qHTS for Small Molecule Inhibitors of Shiga Toxin; Vero cells, Shiga toxin protein synthesis inhibition reporter; inhibition, % at 38.7 µM; hit rate 9.2% among 290,000; AID 2315, 2010; in the data active means inhibition mostly above about 28%, no sharp cut-off; inactive means mostly below about 43%; further: 0% is about no effect
Pf growth 48h – Primary qHTS for delayed death inhibitors of the malarial parasite plastid, 48 hour incubation; P. falciparum luciferase growth in erythrocytes, 48 h; Potency, µM (series often up to 28.7 µM), inactives show at the highest dose activity change, negative = inhibition, actives largely listed as inhibitors; hit rate 5.9% among 310,000; AID 504832, 2011; further: potency means the concentration at half of the fitted maximal effect; on the % scale 0 is the no-effect control and ±100 the full control effect
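A one-generation exposure of luciferase-tagged malaria parasites in RPMI 1640/Albumax erythrocyte culture, 37 C and 5% CO2. Inhibition is inferred from decreased luminescence after adding detection reagent.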
Cycloheximide cs – Cycloheximide Counterscreen for Small Molecule Inhibitors of Shiga Toxin; cell reporter, cycloheximide protein synthesis inhibition counterscreen; AID 2314, 2010; max response, %; hit rate 12% among 300,000; in the data active means max response mostly above about 13%, no sharp cut-off; inactive means mostly below about 14%; further: read at 38.3 µM for the half of the compounds with a filed dose; 0% is about no effect
HCMV inh – qHTS Assay for inhibitors of the human cytomegalovirus (HCMV). HFF cells, HCMV-luciferase reporter, 72 h; stronger effect = lower value. activity change, negative = inhibition, % at 57.5 µM. hit rate 4.5% among 410,000. AID 1259415, 2018; in the data active means activity change below about -60%; inconclusive means no clear call, values can overlap the other calls; inactive means above about -39%; further: on the % scale 0 is the no-effect control and ±100 the full control effect
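Luciferase read-out from HCMV-luciferase-infected HFFs (MOI 1 PFU/cell) 72 h post infection at 37C; compounds added after 16 h cell attachment; activity normalized between buffer-only basal and Salinomycin (10uM) inhibitor controls.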
Pf growth 96h – Primary qHTS for delayed death inhibitors of the malarial parasite plastid, 96 hour incubation. P. falciparum luciferase reporter growth, 96 h. Potency, µM (top dose mostly 28.7 µM), without a hit: at the highest dose activity change, negative = inhibition, actives largely listed as inhibitors. hit rate 6.9% among 320,000. AID 504834, 2011; further: potency means the concentration at half of the fitted maximal effect; on the % scale 0 is the no-effect control and ±100 the full control effect
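Plates of compound plus infected erythrocytes (2% hematocrit, 0.05% parasitemia final) incubate 96 hours, 37 C, 5% CO2. Detection reagent added; reduced luminescence from the parasites' luciferase reporter flags inhibition.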
* = called active by the depositor; i = inactive; ? = inconclusive; · = no result shown; [ ] = remark or other dose. Unless noted, the call rests on the fitted dose curve; in most records, active means well fitted inhibition curve with a large enough effect; inconclusive means small, poorly fitted or top-dose-only effect, or another doubt; inactive means no such curve, though single readings can be large or run the other way.

SMILES | Shiga inhibitor | Pf growth 48h | Cycloheximide cs | HCMV inh | Pf growth 96h
N#Cc1nc(-c2cccc3ccccc23)oc1NCCN1CCOCC1 | 32.9 | -12.7% | 15.3* | 38.6 | 22.9%
CCCCCCc1c(C)nc(-n2[nH]c(C)c(CCO)c2=O)[nH]c1=O | -17.4 | ? | -6.6 | -19.7 | 9.28µM*
O=C(NNC1CC(=O)N(c2ccccc2)C1=O)c1ccco1 (stereo not drawn) | 16.8 | 4.8% | 3.8 | -18.5 | ?
Cc1nc(C(F)(F)F)ccc1C(=O)N1CCC1(C)C(=O)NS(=O)(=O)c1cccc(F)c1 (stereo not drawn) | · | · | · | 17.7 | ·
Cc1cccn2c(=O)c(/C=C(\C#N)S(=O)(=O)c3ccccc3)c(N3CCCCC3)nc12 | -29.4 | ? | 1.5 | -35.0 | ?
O=C(O)Cn1c(C(=O)Nc2nc(-c3ccccc3Cl)cs2)cc2ccccc21 | 8.4 | -14.1% | -6.0 | 35.9 | ?
Cc1ccc(-c2[nH]c3ccccc3c2SCCNC(=O)c2ccc(S(=O)(=O)N(C)C)cc2)cc1 | · | · | · | -32.2 | ·
O=C(CC(Nc1ccc(Cl)cc1)C(=O)O)c1ccccc1 (stereo not drawn) | 42.2* | 332.6% | 54.3* | 114.0 | 320.8%
Cc1ccc(C(C)C)c(OCC(=O)Nc2ccc(-c3nc4ncccc4o3)cc2C)c1 | · | · | · | 2.8 | ·
O=C(Nc1ccc(Br)cc1)c1cccc(N2C(=O)CCC2=O)c1 | 65.0* | -0.6% | 54.5* | -4.1 | 25.0%
O=C(Nc1ccc(S(=O)(=O)NCc2ccco2)cc1)C1CCCCC1 | 1.3 | 0.2% | 14.0 | ? | 22.5%
CCCC1O[C@@H]2CC3C4CCC5=CC(=O)C=C[C@]5(C)C4C(OC(C)=O)C[C@]3(C)[C@]2(C(=O)COC(C)=O)O1 (stereo partly drawn) | -2.6 | 9.28µM* | -2.2 | -1.5 | 1.17µM*
O=c1cc2nc(-c3ccccc3)nc(SCc3cccc(Br)c3)n2[nH]1 | · | · | · | 6.6 | ·
COc1ncnc2c1oc1nc(CC(C)C)c3c(c12)CC(C)(C)OC3 | -13.7 | 2.08µM* | -1.9 | -29.9 | ?
Cc1cc(C)c(NC(=O)C2CCCN(S(=O)(=O)c3c(C)noc3/C=C/N(C)C)C2)c(C)c1 (stereo not drawn) | 1.5 | ? | -1.2 | -6.9 | 13.1µM*
COC(=O)CCC(=O)OC1(C)C(=O)C=C2C=C(C3CC3)N(C(CO)CO)C=C2C1=O (stereo not drawn) | -11.8 | 45.6% | -3.7 | -19.3 | 61.7%
COc1ccc(OC)c(NC(=O)Nc2nc(C(C)N)cs2)c1 (stereo not drawn) | · | · | · | -6.8 | ·
Cc1ccc(C(=O)N2CCN(c3ccc(NC(=O)c4ccc5c(c4)OCCO5)cc3)CC2)cc1 | -3.1 | ? | 0.5 | 51.9 | ?
CC(C)Oc1ccc(/C(O)=C2/C(=O)C(=O)N(CCN(C)C)C2c2cccs2)cc1 (stereo not drawn) | 74.1* | 25.6% | 18.3* | 55.1 | ?
O=C(c1ccccc1F)N1CCN(c2ccc([N+](=O)[O-])c(N3CCOCC3)c2)CC1 | -17.0 | 13.8% | 7.6 | -26.7 | ?
CC(=O)Nc1cccc(NC(=O)CSc2nn3c(=O)c(C)nnc3s2)c1 | 2.3 | 9.28µM* | -6.6 | 71.3 | 5.22µM*
CC(C)(C)NCC(O)COc1ccccc1C1CCCC1 (stereo not drawn) | · | 2.62µM* | · | -78.4* | 5.22µM*
O=C(NCCCN1CCC(Cc2ccccc2)CC1)c1ccc(CS(=O)c2ccccc2Cl)o1 (stereo not drawn) | · | · | · | -20.8 | ·
Cc1cc(C(=O)CSc2nnc3ccccn23)c(C)n1-c1ccccc1 | -14.8 | -48.8% | 1.2 | -72.4* | -52.7%
O=C(CCCN1C(=O)C2CC=CCC2C1=O)Nc1ccccc1Cl (stereo not drawn) | 16.2 | -2.3% | 7.5 | 6.2 | 2.6%
SMILES | Shiga inhibitor | Pf growth 48h | Cycloheximide cs | HCMV inh | Pf growth 96h
COc1ccc(-n2nc(C(=O)NCC(=O)N3CCCCCC3)c3ccccc3c2=O)cc1 | 41.0 | -23.9% | 16.0* | 54.4 | ?
Cc1ccn2cc(-c3cccc(S(=O)(=O)N4CCCCC4)c3)nc2c1 | 22.1 | -4.4% | 20.6* | 0.0 | ?
CCC(O)(CC)C(=O)NN(C(=O)CCl)c1ccccc1 | 5.3 | ? | 1.1 | -93.7* | 5.22µM*
CCOc1ccccc1C(=O)NCC(=O)OCCOc1cccc(Cl)c1 | -6.1 | 13.2% | -3.1 | ? | ?
COc1ccc(N(C(=O)CCl)C(C(=O)NCCc2ccccc2)c2cccs2)cc1 (stereo not drawn) | -15.4 | 14.7µM* | 1.6 | -100.3* | 102.6%
O=C1c2cccc3cc([N+](=O)[O-])cc(c23)C(=O)N1c1nncs1 | · | · | · | 9.8 | ·
CC(=O)Nc1ccc(S(=O)(=O)N(C)CC(=O)N/N=C/c2cccc(O)c2)cc1 | 19.3 | -19.1% | 1.0 | -21.5 | 19.9%
Cc1cc(NS(=O)(=O)c2ccc(N)cc2)nc(C)n1 | · | -0.7% | · | 2.2 | 2.4%
O=C(CN1CCSC1=O)N1CCN(S(=O)(=O)c2ccccc2)CC1 | · | 0.0% | · | 6.3 | 15.9%
